# Test results taken from article PMC7862700, “An all-to-all approach to the identification of sequence-specific readers for epigenetic DNA modifications on cytosine”.
# Key:
# Test in all cases: DAPPL (digital affinity profiling via proximity ligation, sequencing); 10 mM Tris-HCl pH 7.5, 50 mM NaCl, 1 mM DTT, 4% glycerol, room temperature, 30 min; GST-TFs on glutathione beads, 16-mer random dsDNA library, 0.1% formaldehyde crosslink after washing; high values mean tight binding
# FEV = biological target: T1, FEV (Homo sapiens, UniProt Q99581 1-238); settings: protein: recombinant; tags: N-terminal GST; dsDNA, one strand shown
# T1 sequence: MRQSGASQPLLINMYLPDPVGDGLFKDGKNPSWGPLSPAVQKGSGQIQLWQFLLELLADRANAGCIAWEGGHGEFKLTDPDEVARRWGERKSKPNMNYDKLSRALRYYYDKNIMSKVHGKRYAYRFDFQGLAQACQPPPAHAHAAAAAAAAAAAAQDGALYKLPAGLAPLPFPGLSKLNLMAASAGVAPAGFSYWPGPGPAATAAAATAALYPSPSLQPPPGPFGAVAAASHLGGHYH
# Outline: (§1)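 Each value of binding signal is a hexamer's read frequency for a factor divided by the same hexamer's frequency in the tag-only sample. Barcoded, bead-captured GST fusions of human transcription factors made in yeast were pooled with that sample and incubated with 200 nmole of a random double-stranded 16-mer DNA library in Tris/NaCl/DTT/glycerol buffer at room temperature for 30 min. Washing, 0.1% formaldehyde crosslinking, proximity ligation, PCR and Illumina NextSeq500 sequencing followed.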
# ETV5 = ETV5 (Homo sapiens, UniProt P41161 1-510); settings: protein: recombinant; tags: N-terminal GST; dsDNA, one strand shown
# Outline: as §1
# HSF1 = HSF1 (Homo sapiens, UniProt Q00613 1-529); settings: protein: recombinant; tags: N-terminal GST; chain copies: 3; dsDNA, one strand shown
# Outline: as §1
# SPIC = biological target: T2, SPIC (Homo sapiens, UniProt Q8N5J4 1-248); settings: protein: recombinant; tags: N-terminal GST; dsDNA, one strand shown
# T2 sequence: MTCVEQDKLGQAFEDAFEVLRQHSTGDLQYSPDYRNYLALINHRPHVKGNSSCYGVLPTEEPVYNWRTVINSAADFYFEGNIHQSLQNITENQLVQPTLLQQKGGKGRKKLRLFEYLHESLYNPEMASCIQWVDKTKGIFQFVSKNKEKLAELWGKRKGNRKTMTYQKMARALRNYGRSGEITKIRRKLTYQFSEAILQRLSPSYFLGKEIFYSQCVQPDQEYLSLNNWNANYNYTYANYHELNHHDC
# Outline: as §1
# ELF4 = ELF4 (Homo sapiens, UniProt Q99607 1-663); settings: protein: recombinant; tags: N-terminal GST; dsDNA, one strand shown
# Outline: as §1
# ELK4 = biological target: T3, ELK4 (Homo sapiens, UniProt P28324-2 1-405); settings: protein: recombinant; tags: N-terminal GST; dsDNA, one strand shown
# T3 sequence: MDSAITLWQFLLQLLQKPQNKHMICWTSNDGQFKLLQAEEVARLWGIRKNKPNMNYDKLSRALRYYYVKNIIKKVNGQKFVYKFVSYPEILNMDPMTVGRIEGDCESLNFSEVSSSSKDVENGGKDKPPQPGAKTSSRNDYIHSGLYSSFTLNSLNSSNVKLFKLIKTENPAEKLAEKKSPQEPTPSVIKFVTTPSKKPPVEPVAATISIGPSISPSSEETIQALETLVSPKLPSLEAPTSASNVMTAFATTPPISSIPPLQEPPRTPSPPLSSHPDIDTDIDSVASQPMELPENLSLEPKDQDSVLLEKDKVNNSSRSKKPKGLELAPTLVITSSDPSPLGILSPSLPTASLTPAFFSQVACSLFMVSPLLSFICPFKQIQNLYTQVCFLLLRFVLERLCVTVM
# Outline: as §1
# ETV2 = biological target: T4, ETV2 (Homo sapiens, UniProt O00321 1-342); settings: protein: recombinant; tags: N-terminal GST; dsDNA, one strand shown
# T4 sequence: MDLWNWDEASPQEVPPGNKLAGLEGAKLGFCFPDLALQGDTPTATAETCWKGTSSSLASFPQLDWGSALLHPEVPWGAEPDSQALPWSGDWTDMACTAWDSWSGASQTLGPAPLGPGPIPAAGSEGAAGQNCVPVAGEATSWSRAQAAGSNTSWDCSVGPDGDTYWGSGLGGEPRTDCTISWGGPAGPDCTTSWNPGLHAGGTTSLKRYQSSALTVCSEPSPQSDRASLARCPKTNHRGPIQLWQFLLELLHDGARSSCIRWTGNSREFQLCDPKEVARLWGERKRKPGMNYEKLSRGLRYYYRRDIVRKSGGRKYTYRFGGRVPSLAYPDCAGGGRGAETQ
# Outline: as §1
# ELF3 = biological target: T5, ELF3 (Homo sapiens, UniProt P78545 1-371); settings: protein: recombinant; tags: N-terminal GST; dsDNA, one strand shown
# T5 sequence: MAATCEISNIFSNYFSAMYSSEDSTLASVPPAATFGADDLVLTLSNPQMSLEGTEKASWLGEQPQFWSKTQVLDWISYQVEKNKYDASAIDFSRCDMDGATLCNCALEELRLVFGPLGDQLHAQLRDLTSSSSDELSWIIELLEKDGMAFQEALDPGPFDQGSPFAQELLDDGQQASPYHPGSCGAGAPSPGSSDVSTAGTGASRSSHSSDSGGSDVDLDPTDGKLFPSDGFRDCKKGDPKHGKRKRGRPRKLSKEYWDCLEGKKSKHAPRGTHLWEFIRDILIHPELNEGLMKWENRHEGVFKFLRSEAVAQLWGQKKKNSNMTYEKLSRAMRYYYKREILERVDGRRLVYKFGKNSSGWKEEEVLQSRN
# Outline: as §1
# CRX = CRX (Homo sapiens, UniProt O43186 1-299); settings: protein: recombinant; tags: N-terminal GST; dsDNA, one strand shown
# Outline: as §1
# ETV1 = ETV1 (Homo sapiens, UniProt P50549 1-477); settings: protein: recombinant; tags: N-terminal GST; dsDNA, one strand shown
# Outline: as §1
# ERF = biological target: T6, ERF (Homo sapiens, UniProt P50548 1-548); settings: protein: recombinant; tags: N-terminal GST; dsDNA, one strand shown
# T6 sequence: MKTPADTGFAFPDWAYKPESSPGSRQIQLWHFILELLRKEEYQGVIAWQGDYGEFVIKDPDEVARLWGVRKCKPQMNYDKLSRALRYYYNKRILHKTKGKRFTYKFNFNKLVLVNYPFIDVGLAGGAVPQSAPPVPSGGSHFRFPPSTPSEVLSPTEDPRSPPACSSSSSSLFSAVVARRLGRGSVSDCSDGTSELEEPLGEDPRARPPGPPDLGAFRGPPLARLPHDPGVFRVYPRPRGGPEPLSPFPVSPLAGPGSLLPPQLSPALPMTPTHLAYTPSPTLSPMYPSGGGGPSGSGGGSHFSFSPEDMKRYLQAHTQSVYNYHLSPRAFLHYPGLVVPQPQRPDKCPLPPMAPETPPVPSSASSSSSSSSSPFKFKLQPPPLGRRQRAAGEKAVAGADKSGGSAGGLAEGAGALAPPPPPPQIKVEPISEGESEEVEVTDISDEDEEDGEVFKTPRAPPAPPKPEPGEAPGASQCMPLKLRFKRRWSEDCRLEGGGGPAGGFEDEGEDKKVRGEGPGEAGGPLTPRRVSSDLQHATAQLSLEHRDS
# Outline: as §1
# ETV3L = biological target: T7, ETV3L (Homo sapiens, UniProt Q6ZN32 1-361); settings: protein: recombinant; tags: N-terminal GST; dsDNA, one strand shown
# T7 sequence: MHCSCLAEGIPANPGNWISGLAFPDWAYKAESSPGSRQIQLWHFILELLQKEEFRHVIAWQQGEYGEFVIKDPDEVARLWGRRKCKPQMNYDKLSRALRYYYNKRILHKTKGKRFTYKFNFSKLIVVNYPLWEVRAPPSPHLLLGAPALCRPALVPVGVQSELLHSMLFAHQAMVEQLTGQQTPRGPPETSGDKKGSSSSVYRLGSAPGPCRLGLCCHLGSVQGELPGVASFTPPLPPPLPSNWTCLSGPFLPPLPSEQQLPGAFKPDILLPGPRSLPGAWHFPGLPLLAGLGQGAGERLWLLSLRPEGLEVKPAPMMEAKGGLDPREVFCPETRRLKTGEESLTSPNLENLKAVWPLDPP
# Outline: as §1
# ETS2 = biological target: T8, ETS2 (Homo sapiens, UniProt P15036 1-469); settings: protein: recombinant; tags: N-terminal GST; dsDNA, one strand shown
# T8 sequence: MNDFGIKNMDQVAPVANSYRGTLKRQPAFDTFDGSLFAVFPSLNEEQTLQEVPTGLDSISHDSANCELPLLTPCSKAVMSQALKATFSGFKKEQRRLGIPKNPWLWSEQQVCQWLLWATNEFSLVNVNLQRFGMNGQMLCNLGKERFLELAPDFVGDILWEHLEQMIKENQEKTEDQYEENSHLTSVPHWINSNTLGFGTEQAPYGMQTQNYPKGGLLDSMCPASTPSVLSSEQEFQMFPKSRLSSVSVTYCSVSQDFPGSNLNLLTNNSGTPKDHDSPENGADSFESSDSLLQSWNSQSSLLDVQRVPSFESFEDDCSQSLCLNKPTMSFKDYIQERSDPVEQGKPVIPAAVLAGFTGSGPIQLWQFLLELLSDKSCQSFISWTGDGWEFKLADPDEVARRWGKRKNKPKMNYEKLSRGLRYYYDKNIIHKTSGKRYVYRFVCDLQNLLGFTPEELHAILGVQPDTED
# Outline: as §1
# SPDEF = biological target: T9, SPDEF (Homo sapiens, UniProt O95238 1-335); settings: protein: recombinant; tags: N-terminal GST; dsDNA, one strand shown
# T9 sequence: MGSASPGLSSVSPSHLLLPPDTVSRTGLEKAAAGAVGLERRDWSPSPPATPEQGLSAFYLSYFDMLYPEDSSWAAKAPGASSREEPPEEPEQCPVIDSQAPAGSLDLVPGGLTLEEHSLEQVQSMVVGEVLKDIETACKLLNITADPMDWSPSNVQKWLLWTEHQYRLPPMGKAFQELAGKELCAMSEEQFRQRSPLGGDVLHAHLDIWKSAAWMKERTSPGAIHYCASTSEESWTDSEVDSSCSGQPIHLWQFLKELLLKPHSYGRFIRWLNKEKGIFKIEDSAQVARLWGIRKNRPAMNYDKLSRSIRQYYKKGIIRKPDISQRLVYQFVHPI
# Outline: as §1
# ETV7 = biological target: T10, ETV7 (Homo sapiens, UniProt Q9Y603 1-341); settings: protein: recombinant; tags: N-terminal GST; dsDNA, one strand shown
# T10 sequence: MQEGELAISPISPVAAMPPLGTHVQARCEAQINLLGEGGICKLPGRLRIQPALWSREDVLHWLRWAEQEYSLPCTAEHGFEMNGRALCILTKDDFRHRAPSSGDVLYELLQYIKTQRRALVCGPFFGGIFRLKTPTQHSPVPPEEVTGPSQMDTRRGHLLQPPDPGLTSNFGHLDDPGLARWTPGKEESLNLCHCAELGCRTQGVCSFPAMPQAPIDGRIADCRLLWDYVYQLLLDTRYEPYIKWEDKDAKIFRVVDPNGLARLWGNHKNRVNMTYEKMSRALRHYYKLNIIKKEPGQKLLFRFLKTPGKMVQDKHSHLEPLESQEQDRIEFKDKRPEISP
# Outline: as §1
# ELF5 = biological target: T11, ELF5 (Homo sapiens, UniProt Q9UKW6-2 1-255); settings: protein: recombinant; tags: N-terminal GST; dsDNA, one strand shown
# T11 sequence: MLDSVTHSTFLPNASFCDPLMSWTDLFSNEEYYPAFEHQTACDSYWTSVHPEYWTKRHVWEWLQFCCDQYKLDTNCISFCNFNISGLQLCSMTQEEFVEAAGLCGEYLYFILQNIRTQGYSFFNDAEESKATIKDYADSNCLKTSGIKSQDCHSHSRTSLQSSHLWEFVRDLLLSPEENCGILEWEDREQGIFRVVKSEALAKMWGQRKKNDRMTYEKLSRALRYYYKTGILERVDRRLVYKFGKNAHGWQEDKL
# Outline: as §1
# ETV3 = biological target: T12, ETV3 (Homo sapiens, UniProt P41162-2 1-143); settings: protein: recombinant; tags: N-terminal GST; dsDNA, one strand shown
# T12 sequence: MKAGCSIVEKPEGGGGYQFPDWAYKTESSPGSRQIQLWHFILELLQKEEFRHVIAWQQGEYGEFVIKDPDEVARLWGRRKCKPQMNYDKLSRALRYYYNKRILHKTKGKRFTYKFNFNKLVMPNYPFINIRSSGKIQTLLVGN
# Outline: as §1
# ETV6 = ETV6 (Homo sapiens, UniProt P41212 1-452); settings: protein: recombinant; tags: N-terminal GST; dsDNA, one strand shown
# Outline: as §1
# ETV1, sequence (P50549 whole entry): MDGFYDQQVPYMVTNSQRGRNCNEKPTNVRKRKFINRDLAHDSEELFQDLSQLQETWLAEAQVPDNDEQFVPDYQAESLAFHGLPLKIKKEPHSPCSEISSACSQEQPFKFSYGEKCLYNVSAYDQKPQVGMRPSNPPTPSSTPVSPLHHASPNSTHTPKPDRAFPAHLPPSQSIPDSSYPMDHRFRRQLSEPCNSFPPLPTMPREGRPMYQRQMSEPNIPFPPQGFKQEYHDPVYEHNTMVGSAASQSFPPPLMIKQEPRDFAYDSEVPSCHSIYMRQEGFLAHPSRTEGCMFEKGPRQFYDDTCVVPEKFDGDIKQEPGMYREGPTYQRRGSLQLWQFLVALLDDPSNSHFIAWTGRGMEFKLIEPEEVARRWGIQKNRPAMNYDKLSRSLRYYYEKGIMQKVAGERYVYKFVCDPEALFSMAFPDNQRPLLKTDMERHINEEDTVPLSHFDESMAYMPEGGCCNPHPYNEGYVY
# HSF1, sequence (Q00613 whole entry): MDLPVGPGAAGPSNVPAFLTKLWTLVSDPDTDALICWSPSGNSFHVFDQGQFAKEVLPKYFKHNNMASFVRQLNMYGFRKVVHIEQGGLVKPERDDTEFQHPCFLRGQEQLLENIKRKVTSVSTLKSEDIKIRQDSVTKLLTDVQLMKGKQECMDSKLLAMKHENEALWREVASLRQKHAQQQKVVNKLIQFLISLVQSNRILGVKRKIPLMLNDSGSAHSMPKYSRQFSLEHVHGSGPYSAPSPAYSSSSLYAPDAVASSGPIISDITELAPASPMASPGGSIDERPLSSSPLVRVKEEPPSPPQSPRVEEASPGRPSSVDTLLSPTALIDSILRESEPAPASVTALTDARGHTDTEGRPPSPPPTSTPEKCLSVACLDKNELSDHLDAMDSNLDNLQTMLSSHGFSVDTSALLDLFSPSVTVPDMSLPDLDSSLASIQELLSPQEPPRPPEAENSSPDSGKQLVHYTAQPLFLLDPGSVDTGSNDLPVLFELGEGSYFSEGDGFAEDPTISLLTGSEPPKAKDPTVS
# ETV5, sequence (P41161 whole entry): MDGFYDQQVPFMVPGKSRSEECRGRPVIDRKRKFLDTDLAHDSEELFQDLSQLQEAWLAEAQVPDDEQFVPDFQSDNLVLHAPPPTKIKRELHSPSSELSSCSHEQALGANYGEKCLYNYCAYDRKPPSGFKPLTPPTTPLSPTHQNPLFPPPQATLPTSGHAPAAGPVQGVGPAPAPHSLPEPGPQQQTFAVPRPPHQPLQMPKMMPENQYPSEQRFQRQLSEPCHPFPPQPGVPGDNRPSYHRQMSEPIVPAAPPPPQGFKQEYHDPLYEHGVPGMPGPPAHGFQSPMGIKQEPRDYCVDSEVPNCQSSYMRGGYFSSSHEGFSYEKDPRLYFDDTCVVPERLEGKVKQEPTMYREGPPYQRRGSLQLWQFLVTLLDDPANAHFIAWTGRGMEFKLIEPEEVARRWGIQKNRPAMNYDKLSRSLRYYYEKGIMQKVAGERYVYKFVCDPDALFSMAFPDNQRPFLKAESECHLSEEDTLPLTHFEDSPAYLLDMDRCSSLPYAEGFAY
# ELF4, sequence (Q99607 whole entry): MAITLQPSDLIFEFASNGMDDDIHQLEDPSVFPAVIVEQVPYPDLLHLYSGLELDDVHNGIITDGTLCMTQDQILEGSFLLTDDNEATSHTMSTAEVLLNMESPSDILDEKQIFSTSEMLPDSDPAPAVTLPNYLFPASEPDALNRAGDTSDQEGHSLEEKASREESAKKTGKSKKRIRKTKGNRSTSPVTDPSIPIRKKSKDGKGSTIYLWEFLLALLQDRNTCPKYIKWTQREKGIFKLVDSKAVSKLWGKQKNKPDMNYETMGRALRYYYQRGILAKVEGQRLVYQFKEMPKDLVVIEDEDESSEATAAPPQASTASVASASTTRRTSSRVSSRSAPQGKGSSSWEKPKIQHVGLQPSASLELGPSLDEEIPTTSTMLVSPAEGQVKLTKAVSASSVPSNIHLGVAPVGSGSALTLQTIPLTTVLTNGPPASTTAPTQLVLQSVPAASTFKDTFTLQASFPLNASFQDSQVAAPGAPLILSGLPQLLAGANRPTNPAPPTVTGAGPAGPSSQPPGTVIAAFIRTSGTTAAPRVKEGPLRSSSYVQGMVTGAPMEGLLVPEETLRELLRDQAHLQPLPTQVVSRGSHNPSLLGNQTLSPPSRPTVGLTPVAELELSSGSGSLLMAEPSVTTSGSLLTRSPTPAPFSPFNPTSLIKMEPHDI
# CRX, sequence (O43186 whole entry): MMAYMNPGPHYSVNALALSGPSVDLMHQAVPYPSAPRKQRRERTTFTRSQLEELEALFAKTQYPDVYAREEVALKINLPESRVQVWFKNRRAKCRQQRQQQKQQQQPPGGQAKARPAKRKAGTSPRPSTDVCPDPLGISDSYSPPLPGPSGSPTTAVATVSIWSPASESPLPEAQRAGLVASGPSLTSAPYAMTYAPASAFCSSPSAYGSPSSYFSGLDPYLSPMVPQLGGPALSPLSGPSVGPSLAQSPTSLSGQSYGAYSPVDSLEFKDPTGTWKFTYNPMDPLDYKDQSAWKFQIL
# ETV6, sequence (P41212 whole entry): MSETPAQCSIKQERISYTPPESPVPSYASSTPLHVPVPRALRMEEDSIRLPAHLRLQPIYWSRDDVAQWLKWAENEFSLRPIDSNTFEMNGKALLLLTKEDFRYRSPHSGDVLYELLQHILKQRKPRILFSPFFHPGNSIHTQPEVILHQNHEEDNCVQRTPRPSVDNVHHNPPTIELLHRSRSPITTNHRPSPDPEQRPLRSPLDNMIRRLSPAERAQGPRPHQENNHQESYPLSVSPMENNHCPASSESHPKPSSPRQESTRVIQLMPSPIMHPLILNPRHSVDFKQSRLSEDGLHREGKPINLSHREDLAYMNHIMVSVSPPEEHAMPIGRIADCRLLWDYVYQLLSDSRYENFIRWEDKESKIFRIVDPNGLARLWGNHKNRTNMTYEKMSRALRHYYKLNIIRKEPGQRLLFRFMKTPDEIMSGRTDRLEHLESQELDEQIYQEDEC
sequence,measurement,setting,value
AAAATA,binding signal,FEV,"1.15 fold enrichment (6-mer frequency, TF over GST control)"
same,binding signal,ETV5,"1.17 fold enrichment (6-mer frequency, TF over GST control)"
same,binding signal,HSF1,"1.34 fold enrichment (6-mer frequency, TF over GST control)"
same,binding signal,SPIC,"1.16 fold enrichment (6-mer frequency, TF over GST control)"
same,binding signal,ELF4,"1.17 fold enrichment (6-mer frequency, TF over GST control)"
same,binding signal,ELK4,"1.19 fold enrichment (6-mer frequency, TF over GST control)"
same,binding signal,ETV2,"1.21 fold enrichment (6-mer frequency, TF over GST control)"
same,binding signal,ELF3,"1.06 fold enrichment (6-mer frequency, TF over GST control)"
same,binding signal,CRX,"1.35 fold enrichment (6-mer frequency, TF over GST control)"
same,binding signal,ETV1,"1.1 fold enrichment (6-mer frequency, TF over GST control)"
same,binding signal,ERF,"1.27 fold enrichment (6-mer frequency, TF over GST control)"
same,binding signal,ETV3L,"1.14 fold enrichment (6-mer frequency, TF over GST control)"
same,binding signal,ETS2,"1.24 fold enrichment (6-mer frequency, TF over GST control)"
same,binding signal,SPDEF,"1.06 fold enrichment (6-mer frequency, TF over GST control)"
same,binding signal,ETV7,"1.22 fold enrichment (6-mer frequency, TF over GST control)"
same,binding signal,ELF5,"1.2 fold enrichment (6-mer frequency, TF over GST control)"
same,binding signal,ETV3,"1.13 fold enrichment (6-mer frequency, TF over GST control)"
same,binding signal,ETV6,"1.25 fold enrichment (6-mer frequency, TF over GST control)"
